# The supplement of paper PMC10849652
# The full data set covers some 8,800 targets. This sample favours those with a hit. About 0.5% of all pairs of compound and target were hits. Unmarked numbers belong to inactive results.
# How the values were obtained:
# Assay in all cases: log2 fold change, soluble protein after heating vs DMSO (PISA); higher = thermal stabilisation; K562 lysate, 10 uM; active = over 0.2 and 3.5 SD of the protein, either way, in both replicates (recomputed)
# vemurafenib = compound: CCCS(=O)(=O)Nc1ccc(F)c(C(=O)c2c[nH]c3ncc(-c4ccc(Cl)cc4)cc23)c1F [vemurafenib]
# Procedure, shortened: (§1)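 Values give the log-two fold change in thermal stability against solvent controls, from duplicates. Crude K562 extract at 1 mg/mL protein, made by dounce homogenisation in PBS pH 7.4 with 1 mM MgCl2, was treated with 10 μM compound for 30 min. After 3 min heating across 48°C-58°C, aliquots were pooled, adjusted to 0.5% NP-40 at 4°C and centrifuged at 21,000xg for 90 min. The supernatant was measured by TMTpro 16plex LC-MS/MS with channel sums equalised.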
# [1] = compound: CCCS(=O)(=O)Nc1ccc(F)c(C(=O)c2c[nH]c3ncc(Cl)cc23)c1F
# Procedure, shortened: as §1
# barasertib = compound: CCN(CCCOc1ccc2c(Nc3cc(CC(=O)Nc4cccc(F)c4)[nH]n3)ncnc2c1)CCOP(=O)(O)O [barasertib]
# Procedure, shortened: as §1
# [2] = compound: CC[C@@H]1C(=O)N(C)c2cnc(Nc3ccc(C(=O)NC4CCN(C)CC4)cc3OC)nc2N1C1CCCC1
# Procedure, shortened: as §1
# volasertib = compound: CC[C@@H]1C(=O)N(C)c2cnc(Nc3ccc(C(=O)N[C@H]4CC[C@H](N5CCN(CC6CC6)CC5)CC4)cc3OC)nc2N1C(C)C [volasertib]
# Procedure, shortened: as §1
# [3] = compound: CCn1c(C(=O)N(C2CC2)C2CC2)cc2c3c(ncn3C)c(Nc3cc(C)n(C)n3)nc21
# Procedure, shortened: as §1
# [4] = compound: CCn1cc(-c2ccnc3[nH]c(-c4cccc(CN(C)C)c4)cc23)c(-c2ccc(NC(=O)N(C)C)cc2)n1
# Procedure, shortened: as §1
# [5] = compound: CN1CCC(CNc2ccc3ncc(-c4cccc(OC(F)(F)F)c4)n3n2)CC1
# Procedure, shortened: as §1
# saracatinib = compound: CN1CCN(CCOc2cc(OC3CCOCC3)c3c(Nc4c(Cl)ccc5c4OCO5)ncnc3c2)CC1 [saracatinib]
# Procedure, shortened: as §1
# sotrastaurin = compound: CN1CCN(c2nc(C3=C(c4c[nH]c5ccccc45)C(=O)NC3=O)c3ccccc3n2)CC1 [sotrastaurin]
# Procedure, shortened: as §1
# Chain of UniProt Q96KF7 (Q96KF7 whole entry, looked up): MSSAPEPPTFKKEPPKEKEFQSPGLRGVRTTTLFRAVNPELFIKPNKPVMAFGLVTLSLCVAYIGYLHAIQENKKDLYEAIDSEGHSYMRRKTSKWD
# Chain of UniProt Q9Y3B4 (Q9Y3B4 whole entry, looked up): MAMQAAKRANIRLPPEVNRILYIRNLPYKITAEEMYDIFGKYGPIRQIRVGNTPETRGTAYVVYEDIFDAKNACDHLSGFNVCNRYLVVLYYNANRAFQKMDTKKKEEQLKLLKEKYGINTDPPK
# Chain of UniProt Q9BVQ7 (Q9BVQ7 whole entry, looked up): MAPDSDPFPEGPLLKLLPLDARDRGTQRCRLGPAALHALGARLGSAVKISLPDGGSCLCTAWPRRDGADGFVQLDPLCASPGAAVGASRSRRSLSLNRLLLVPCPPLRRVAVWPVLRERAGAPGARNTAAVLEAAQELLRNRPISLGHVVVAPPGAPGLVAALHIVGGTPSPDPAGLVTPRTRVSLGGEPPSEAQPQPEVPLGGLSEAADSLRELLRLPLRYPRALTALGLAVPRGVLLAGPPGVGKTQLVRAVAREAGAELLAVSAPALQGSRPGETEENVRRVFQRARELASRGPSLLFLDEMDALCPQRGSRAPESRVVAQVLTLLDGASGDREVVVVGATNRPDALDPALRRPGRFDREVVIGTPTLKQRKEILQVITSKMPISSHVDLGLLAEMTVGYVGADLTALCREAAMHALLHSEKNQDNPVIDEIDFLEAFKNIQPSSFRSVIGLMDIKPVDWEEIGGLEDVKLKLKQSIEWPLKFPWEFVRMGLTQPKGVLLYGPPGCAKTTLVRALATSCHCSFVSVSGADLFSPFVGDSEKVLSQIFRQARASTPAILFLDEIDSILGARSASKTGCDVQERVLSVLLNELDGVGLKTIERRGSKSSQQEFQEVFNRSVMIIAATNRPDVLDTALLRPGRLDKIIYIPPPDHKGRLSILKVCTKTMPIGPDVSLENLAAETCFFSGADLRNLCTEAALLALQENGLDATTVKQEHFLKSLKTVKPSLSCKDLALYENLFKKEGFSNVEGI
# Chain of UniProt O43808 (O43808 whole entry, looked up): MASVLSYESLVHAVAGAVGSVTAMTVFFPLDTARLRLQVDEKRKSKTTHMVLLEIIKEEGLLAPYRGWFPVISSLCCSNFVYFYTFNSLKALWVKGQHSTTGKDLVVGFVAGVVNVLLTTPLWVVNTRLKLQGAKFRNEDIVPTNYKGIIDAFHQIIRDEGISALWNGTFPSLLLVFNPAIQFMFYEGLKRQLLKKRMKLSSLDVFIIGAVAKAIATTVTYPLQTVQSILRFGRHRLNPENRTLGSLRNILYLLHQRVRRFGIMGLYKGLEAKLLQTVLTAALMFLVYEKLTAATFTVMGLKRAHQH
# Chain of UniProt P35610 (P35610 whole entry, looked up): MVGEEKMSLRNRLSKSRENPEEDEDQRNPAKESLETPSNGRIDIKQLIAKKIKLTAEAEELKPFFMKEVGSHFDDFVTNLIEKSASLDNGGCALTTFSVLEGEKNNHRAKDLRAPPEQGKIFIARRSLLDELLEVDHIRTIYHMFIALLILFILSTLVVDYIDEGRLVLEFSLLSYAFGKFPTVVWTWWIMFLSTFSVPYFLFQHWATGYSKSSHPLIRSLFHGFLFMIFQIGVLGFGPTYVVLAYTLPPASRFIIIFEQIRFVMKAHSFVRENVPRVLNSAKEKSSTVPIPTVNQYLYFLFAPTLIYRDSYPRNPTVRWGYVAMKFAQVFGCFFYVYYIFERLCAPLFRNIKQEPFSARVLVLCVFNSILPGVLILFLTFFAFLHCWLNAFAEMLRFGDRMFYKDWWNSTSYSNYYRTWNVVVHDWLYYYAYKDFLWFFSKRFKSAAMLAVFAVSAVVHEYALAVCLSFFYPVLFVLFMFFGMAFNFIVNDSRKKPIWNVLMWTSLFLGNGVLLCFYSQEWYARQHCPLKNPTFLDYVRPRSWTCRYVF
# Chain of UniProt Q9UL54 (Q9UL54 whole entry, looked up): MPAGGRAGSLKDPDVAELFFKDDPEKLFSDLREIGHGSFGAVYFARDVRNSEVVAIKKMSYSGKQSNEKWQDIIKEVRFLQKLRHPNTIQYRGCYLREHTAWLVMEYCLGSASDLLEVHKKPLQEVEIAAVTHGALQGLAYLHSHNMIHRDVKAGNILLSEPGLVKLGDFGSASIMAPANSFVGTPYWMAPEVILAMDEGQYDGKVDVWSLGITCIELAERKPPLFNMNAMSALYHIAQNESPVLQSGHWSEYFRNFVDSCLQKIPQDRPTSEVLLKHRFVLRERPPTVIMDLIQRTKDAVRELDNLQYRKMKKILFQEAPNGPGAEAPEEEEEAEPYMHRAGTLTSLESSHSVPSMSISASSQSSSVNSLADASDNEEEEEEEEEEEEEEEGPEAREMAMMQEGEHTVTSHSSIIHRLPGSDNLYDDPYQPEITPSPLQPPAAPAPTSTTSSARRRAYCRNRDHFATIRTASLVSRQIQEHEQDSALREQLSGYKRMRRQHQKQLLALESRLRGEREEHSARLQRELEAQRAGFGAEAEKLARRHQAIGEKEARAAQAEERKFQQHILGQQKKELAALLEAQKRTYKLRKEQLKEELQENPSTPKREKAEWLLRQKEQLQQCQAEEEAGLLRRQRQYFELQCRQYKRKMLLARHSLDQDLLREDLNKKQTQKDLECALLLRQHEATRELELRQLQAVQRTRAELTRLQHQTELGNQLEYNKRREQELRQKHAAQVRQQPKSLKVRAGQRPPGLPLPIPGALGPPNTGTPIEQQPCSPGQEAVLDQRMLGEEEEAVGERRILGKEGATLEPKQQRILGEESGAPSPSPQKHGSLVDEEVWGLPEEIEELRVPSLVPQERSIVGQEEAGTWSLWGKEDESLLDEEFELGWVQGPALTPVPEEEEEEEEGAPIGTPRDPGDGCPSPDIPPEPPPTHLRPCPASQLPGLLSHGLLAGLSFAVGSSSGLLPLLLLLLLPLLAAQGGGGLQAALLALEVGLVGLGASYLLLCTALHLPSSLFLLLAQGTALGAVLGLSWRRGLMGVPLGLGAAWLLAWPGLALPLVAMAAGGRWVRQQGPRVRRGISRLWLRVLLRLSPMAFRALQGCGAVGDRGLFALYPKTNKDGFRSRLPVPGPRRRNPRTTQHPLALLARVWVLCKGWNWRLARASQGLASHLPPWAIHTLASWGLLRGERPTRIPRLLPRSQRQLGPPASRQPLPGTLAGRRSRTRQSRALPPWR
# Chain of UniProt Q96DI7 (Q96DI7 whole entry, looked up): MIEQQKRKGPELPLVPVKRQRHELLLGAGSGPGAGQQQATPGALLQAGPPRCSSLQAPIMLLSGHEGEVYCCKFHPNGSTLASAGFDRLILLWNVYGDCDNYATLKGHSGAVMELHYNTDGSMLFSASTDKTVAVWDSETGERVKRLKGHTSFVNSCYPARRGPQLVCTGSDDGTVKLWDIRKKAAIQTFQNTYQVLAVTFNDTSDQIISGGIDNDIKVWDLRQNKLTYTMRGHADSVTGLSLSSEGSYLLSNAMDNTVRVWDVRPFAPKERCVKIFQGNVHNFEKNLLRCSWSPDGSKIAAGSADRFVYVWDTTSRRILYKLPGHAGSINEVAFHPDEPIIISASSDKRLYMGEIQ
# Chain of UniProt P62318 (P62318 whole entry, looked up): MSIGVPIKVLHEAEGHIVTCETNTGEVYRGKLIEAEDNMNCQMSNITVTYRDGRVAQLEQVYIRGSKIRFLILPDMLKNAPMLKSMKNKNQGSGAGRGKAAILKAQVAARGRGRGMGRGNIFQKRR
# Chain of UniProt Q9UJC5 (Q9UJC5 whole entry, looked up): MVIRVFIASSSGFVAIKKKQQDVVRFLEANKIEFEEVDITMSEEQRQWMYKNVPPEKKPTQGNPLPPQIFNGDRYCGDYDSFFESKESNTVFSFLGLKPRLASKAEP
# Chain of UniProt Q9UQE7 (Q9UQE7 whole entry, looked up): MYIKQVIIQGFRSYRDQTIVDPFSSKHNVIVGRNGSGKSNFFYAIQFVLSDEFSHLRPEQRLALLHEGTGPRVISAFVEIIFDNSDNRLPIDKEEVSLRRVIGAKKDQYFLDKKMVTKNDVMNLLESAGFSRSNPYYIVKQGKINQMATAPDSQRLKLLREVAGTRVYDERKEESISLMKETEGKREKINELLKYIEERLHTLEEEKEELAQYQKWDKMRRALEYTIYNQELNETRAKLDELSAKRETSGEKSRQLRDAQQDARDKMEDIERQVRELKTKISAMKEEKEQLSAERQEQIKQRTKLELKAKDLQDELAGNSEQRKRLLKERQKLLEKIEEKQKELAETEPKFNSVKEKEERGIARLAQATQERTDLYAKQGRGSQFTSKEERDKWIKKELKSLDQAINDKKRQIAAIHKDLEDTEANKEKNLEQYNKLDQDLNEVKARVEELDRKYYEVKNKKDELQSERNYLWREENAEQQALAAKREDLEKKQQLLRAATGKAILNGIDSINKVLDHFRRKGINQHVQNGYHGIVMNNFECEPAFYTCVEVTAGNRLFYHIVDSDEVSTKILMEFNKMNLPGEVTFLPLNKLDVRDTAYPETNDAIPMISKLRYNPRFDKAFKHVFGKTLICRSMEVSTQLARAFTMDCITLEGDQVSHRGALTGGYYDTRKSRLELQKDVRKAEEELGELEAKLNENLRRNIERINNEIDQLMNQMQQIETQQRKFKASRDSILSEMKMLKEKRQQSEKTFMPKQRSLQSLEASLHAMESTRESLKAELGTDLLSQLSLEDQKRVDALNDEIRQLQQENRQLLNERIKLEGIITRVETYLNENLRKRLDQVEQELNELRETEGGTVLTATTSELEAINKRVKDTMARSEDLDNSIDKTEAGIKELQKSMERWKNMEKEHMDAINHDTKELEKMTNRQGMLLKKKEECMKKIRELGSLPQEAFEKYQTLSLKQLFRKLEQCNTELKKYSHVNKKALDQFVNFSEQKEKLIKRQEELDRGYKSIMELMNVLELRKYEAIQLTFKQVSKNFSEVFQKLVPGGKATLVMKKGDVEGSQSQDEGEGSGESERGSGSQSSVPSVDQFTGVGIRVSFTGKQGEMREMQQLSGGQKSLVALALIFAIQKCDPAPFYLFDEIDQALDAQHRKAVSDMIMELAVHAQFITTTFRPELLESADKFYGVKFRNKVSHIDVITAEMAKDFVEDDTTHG
# Chain of UniProt P62306 (P62306 whole entry, looked up): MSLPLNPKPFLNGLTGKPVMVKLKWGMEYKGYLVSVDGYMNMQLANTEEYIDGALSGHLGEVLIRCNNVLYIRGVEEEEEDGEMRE
Target,log2 fold change (vemurafenib),log2 fold change [1],log2 fold change (barasertib),log2 fold change [2],log2 fold change (volasertib),log2 fold change [3],log2 fold change [4],log2 fold change [5],log2 fold change (saracatinib),log2 fold change (sotrastaurin)
SSBP3 (UniProt Q9BWW4),-0.02,-0.033,-0.049,-0.001,0.008,0.038,-0.03,-0.083,0.068,-0.005
SPATA5L1 (UniProt Q9BVQ7),0.03,0.015,0.052,-0.058,-0.135,0.014,-0.023,0.012,0.024,0.015
TAOK2 (UniProt Q9UL54),-0.039,-0.041,0.059,0.021,-0.056,-0.077,-0.005,-0.003,-0.005,0.109
SF3B6 (UniProt Q9Y3B4),-0.006,-0.003,-0.026,0.027,0.014,-0.003,0.061,-0.013,0.028,0.018
SMC3 (UniProt Q9UQE7),-0.018,0.004,-0.004,0.008,-0.013,0.003,0.041,-0.018,-0.011,-0.016
SNRPF (UniProt P62306),0.023,0.002,0.045,0.067,0.032,-0.051,-0.35 (active),0.24,-0.044,0.042
SH3BGRL2 (UniProt Q9UJC5),-0.013,0.021,0.022,0.076,0.006,-0.007,0.387 (active),-0.052,0.014,0.002
SLC25A17 (UniProt O43808),-0.035,-0.031,0.02,0.066,0.04,-0.043,-0.119,0.103,0.041,0.015
STK25 (UniProt O00506),-0.018,-0.005,0.017,-0.034,-0.078,-0.042,-0.037,0.016,-0.026,0.022
SNRPD3 (UniProt P62318),0.022,-0.012,-0.006,-0.049,-0.004,0.052,-0.254,0.135,0.046,0.024
SOAT1 (UniProt P35610),0.047,0.055,0.008,-0.003,-0.009,-0.061,-0.063,-0.062,0.016,0.019
SNRNP40 (UniProt Q96DI7),-0.032,0.019,-0.06,-0.001,-0.024,-0.033,-0.115,0.058,0.01,-0.013
SURF2 (UniProt Q15527),-0.009,-0.002,-0.007,0.049,0.002,0.127,-0.063,0.02,0.004,-0.007
SMIM8 (UniProt Q96KF7),0.037,0.048,0.088,-0.003,0.012,0.057,-0.382 (active),0.177,-0.071,-0.027
SLC11A2 isoform 3 (UniProt P49281),-0.009,0.043,0.019,0.073,0.026,0.036,-0.082,0.074,0.028,-0.012
